# Data reported in PubChem BioAssay.
# The source made the active and inactive calls.
# Legend:
# [1] = binders of probe aFSTL3 on microarray, primary screen, stem cell growth factor project, biochemical, small-molecule microarray, fluorescence 635/667 (AID 1064); conditions: higher = more signal;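 note: measures binding of the biotinylated anti-FSTL3 antibody to printed compounds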
# [2] = binders from COS7 lysate, DM2A8 probe, primary screen, torsin A project, cell lysate, small-molecule microarray, fluorescence 635/667 (AID 1065); conditions: higher = more signal, COS7 lysate expressing mutant human TOR1A
# [3] = binders of probe aFGF2 on microarray, primary screen, stem cell growth factor project, biochemical, small-molecule microarray, fluorescence 635/667 (AID 1067); conditions: higher = more signal;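 note: measures binding of biotinylated aFGF2 protein to printed compounds on slides; z-score merges feature fluorescence and signal-to-noise across triplicate slides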
# [4] = binders of probe aFGF10 on microarray, primary screen, stem cell growth factor project, biochemical, small-molecule microarray, fluorescence 635/667 (AID 1071); conditions: higher = more signal;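 note: score merges 667 nm spot intensity and signal to noise from triplicate slides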
# [5] = molecular target: Neurogenic locus notch homolog protein 2 (Homo sapiens) (UniProt Q04721); assay: Notch2 binders on small-molecule microarrays, primary screen, biochemical, small-molecule microarray, 635 nm fluorescence, stem cell growth factors (AID 1073); conditions: Notch2 binding, higher = more signal
# [6] = molecular target: Pro-neuregulin-1, membrane-bound isoform (Homo sapiens) (UniProt Q02297); assay: NRG1 binders on small-molecule microarrays, primary screen, psychiatric disease protein project, biochemical, small-molecule microarray, fluorescence 635/667 (AID 1075); conditions: NRG1 binding, 635 nm fluorescence, higher = more signal;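 note: score combines 667 nm spot fluorescence with signal to noise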
# Chain of Pro-neuregulin-1, membrane-bound isoform (Homo sapiens) (Q02297 whole entry, looked up, the tested form may be a part, canonical isoform): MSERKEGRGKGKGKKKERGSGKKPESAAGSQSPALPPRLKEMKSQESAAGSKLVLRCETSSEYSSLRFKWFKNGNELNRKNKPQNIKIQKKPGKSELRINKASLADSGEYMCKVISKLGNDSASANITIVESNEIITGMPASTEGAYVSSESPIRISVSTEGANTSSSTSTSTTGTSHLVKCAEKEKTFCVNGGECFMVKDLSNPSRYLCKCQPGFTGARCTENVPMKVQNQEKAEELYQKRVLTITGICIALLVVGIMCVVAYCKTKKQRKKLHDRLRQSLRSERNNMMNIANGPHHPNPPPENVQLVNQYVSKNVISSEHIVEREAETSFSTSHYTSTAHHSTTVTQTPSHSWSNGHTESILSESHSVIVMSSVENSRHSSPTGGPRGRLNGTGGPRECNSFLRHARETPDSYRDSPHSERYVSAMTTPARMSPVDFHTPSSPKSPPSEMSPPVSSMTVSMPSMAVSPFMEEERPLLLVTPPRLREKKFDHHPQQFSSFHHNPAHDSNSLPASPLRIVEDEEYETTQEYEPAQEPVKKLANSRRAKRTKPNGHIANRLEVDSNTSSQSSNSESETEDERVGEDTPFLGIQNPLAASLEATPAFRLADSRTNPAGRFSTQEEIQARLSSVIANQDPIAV
# [7] = tested on: Neuregulin-1 EGF-like domain; assay: binders of neuregulin-1 EGF-like domain, primary screen, biochemical, small-molecule microarray, 635 nm fluorescence (AID 1081); conditions: small-molecule microarray binding, higher = more signal;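 note: binding of the protein to compounds printed on small-molecule microarray slides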
# [8] = FRG1 promoter luciferase signal modulators, primary screen, FRG1 inhibition for FSHD, cell-based, C2C12 myotubes, firefly/Renilla luciferase, luminescence (AID 1084); conditions: higher = more signal, called active from +8 up or from −8 down
# [9] = binders of probe aFST on microarray, primary screen, stem cell growth factor project, biochemical, small-molecule microarray, fluorescence 635/667 (AID 1086); conditions: higher = more signal;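 note: score merges 667 nm fluorescence with signal-to-noise of each printed compound spot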
# [10] = binders of probe aHhip on microarray, primary screen, stem cell growth factor project, biochemical, small-molecule microarray, fluorescence 635/667 (AID 1087); conditions: higher = more signal;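 note: score merges spot fluorescence at 667nm with spot signal to noise ratio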
# [11] = tested on: PRMT1 (protein arginine N-methyltransferase 1); assay: PRMT1 binders on small-molecule microarrays, primary screen, biochemical, small-molecule microarray, 635 nm fluorescence (AID 1088); conditions: small-molecule microarray binding, higher = more signal;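 note: binding of Prmt1 protein to compounds spotted on small-molecule microarray slides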
# [12] = yeast growth modulation, basal conditions, primary screen, YJM789 clinical isolate, OD600, 24 h (AID 1089);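 note: growth of clinical yeast isolate S. cerevisiae YJM 789 seeded 1000 cells per well; test concentration not given here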; conditions: S. cerevisiae YJM789 growth, higher = more signal, called active from +8 up or from −8 down
# [13] = fission yeast growth modulation, primary screen, strain 972, OD600, 24 h, no modulator (AID 1090);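 note: basal condition with compound alone and no growth modifier present; test concentration not given here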; conditions: S. pombe 972 growth, higher = more signal, called active from +8 up or from −8 down
# [14] = S. cerevisiae growth modulation with rapamycin, primary screen, strain BY4716, OD600, 96 h (AID 1091); conditions: higher = more signal, called active from +8 up or from −8 down; note: test concentration not given here
# [15] = molecular target: Torsin-1A-interacting protein 2 (Homo sapiens) (UniProt Q8NFQ8); assay: LULL1 binders on small-molecule microarray, primary screen, cell lysate, human LULL1 lysate, 635/667 nm fluorescence (AID 1092); conditions: hLULL1 lysate binding, 635 nm fluorescence, higher = more signal;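 note: probe is lysate of COS7 cells overexpressing human LULL1; score merges per-feature 667 nm fluorescence with signal-to-noise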
# Chain of Torsin-1A-interacting protein 2 (Homo sapiens) (Q8NFQ8 whole entry, looked up): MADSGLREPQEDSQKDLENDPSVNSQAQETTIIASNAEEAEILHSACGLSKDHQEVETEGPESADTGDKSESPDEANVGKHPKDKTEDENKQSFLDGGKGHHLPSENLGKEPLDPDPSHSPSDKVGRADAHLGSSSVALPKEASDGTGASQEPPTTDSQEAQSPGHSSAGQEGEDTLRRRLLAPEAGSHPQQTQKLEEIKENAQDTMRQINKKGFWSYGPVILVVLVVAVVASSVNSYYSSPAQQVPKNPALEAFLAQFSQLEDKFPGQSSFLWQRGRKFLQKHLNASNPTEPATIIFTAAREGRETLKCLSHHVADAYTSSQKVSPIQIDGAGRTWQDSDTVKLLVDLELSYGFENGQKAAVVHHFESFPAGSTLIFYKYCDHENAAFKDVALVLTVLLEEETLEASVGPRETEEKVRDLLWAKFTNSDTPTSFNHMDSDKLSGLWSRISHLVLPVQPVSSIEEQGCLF
# [16] = E. coli growth modulation, two-sided OD650, primary screen, E. coli filamentation project, strain DRC41, 24 h (AID 1093); conditions: OD650, 24 h, higher = more signal, called active from +8 up or from −8 down;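 note: MC1000 strain lacking acrAB efflux and sulA so SOS filamentation is blocked; test concentration not given here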
# [17] = small-molecule microarray binders of probe aLefty2, primary screen, biochemical, biotinylated probe, 635/667 nm fluorescence (AID 1094); conditions: higher = more signal;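 note: score merges spot fluorescence near 667 nm with spot signal-to-noise ratio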
# [18] = tested on: Noggin (protein binding on small-molecule microarray); assay: Noggin binders on small-molecule microarray, primary screen, biochemical, 635/667 nm fluorescence (AID 1095); conditions: 635 nm fluorescence, higher = more signal;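 note: score merges 667 nm feature fluorescence with signal to noise over triplicate slides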
# [19] = molecular target: Neurogenic locus notch homolog protein 3 (Homo sapiens) (UniProt Q9UM47); assay: NOTCH3 binders on small-molecule microarray, primary screen, biochemical, 635/667 nm fluorescence (AID 1096); conditions: NOTCH3 binding, 635 nm fluorescence, higher = more signal
# Chain of Neurogenic locus notch homolog protein 3 (Homo sapiens) (Q9UM47 whole entry, looked up): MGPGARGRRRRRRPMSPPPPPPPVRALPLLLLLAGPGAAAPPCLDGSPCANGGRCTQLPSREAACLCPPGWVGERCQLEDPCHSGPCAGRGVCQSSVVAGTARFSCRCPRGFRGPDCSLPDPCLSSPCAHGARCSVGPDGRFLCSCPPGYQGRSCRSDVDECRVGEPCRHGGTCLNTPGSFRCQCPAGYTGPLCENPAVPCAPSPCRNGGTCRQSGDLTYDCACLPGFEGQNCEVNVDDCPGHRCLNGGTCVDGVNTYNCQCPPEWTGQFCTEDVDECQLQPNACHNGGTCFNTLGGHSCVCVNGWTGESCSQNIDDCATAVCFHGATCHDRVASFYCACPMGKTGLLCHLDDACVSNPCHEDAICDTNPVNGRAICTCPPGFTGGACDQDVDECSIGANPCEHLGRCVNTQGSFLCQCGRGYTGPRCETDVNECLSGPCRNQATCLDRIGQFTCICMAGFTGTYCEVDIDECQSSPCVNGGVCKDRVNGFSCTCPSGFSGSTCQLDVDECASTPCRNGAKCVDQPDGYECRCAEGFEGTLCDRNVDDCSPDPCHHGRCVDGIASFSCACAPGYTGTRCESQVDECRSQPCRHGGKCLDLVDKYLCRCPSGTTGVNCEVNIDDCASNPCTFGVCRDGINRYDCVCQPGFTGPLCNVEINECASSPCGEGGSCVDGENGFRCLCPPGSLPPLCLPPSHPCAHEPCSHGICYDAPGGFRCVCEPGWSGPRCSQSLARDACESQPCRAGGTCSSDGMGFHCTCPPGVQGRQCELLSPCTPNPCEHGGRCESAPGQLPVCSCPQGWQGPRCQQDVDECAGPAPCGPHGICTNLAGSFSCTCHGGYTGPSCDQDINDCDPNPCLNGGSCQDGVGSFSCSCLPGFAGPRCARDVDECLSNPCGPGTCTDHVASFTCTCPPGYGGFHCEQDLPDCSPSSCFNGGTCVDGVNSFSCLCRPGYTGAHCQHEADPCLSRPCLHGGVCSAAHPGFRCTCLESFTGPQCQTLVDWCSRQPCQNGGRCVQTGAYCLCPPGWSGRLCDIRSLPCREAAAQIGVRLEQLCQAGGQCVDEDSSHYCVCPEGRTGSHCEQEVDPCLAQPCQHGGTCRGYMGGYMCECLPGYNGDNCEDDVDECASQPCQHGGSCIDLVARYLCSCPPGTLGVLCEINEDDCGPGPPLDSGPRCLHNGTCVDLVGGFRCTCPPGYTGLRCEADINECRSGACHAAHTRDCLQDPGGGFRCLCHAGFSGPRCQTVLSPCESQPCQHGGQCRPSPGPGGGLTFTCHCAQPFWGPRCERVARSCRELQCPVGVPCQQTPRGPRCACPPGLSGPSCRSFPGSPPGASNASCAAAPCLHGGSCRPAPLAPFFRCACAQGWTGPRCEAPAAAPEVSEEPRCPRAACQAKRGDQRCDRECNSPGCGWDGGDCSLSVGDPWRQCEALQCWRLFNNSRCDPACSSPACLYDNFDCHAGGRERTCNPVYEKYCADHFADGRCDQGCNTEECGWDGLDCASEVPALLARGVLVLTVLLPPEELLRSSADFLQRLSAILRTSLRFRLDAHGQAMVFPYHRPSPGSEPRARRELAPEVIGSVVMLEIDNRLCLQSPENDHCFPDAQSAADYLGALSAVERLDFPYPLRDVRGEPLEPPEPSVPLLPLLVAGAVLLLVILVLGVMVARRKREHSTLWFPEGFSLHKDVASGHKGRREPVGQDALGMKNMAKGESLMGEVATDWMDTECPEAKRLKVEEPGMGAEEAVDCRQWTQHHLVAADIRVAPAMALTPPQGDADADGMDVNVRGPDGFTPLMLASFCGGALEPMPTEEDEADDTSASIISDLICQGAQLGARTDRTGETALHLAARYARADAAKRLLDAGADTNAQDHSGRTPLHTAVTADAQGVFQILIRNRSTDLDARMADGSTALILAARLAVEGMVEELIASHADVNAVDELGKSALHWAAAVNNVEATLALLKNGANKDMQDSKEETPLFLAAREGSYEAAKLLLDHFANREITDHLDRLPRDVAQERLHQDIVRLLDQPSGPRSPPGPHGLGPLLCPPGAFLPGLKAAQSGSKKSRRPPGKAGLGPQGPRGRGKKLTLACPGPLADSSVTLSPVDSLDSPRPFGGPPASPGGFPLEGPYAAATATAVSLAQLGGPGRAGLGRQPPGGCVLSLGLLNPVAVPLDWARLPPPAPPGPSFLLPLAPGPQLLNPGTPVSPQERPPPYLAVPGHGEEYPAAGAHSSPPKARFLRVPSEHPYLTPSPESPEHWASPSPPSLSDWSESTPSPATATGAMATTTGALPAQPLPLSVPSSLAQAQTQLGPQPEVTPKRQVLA
# [20] = small-molecule microarray binders of probe aEGFR, primary screen, biochemical, biotinylated probe, 635/667 nm fluorescence (AID 1097); conditions: higher = more signal;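 note: probe is a biotinylated anti-EGFR antibody binding compounds printed on slides; score combines fluorescence near 667 nm and signal to noise of each spot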
SMILES,composite z-score [1],composite z-score [2],composite z-score [3],composite z-score [4],composite z-score [5],composite z-score [6],composite z-score [7],z-score [8],composite z-score [9],composite z-score [10],composite z-score [11],z-score [12],z-score [13],z-score [14],composite z-score [15],z-score [16],composite z-score [17],composite z-score [18],composite z-score [19],composite z-score [20]
C#CCCCON=C1C[C@@H](O)[C@@H](O)[C@@H]2[C@@H]3C(=O)N(C[C@@H]4CCCO4)C(=O)[C@@H]3CC[C@H]12,-0.444,0.368,-0.168,0.188,0.53,0.43,0.475,0.164 (inactive),0.0653,-0.353,0.81,0.426 (inactive),0.775 (inactive),0.749 (inactive),1.22,0.397 (inactive),-0.134,0.463,0.607,-0.0828
COC(=O)[C@@H]1CC[C@H](C)[C@@H](c2ccc(Br)cc2)N1C(=O)C(F)(F)F,-0.23,-0.214,-0.108,-0.148,-0.232,-0.493,-0.677,-0.589 (inactive),-0.249,-0.412,-1.18,0.61 (inactive),0.186 (inactive),2.16 (inactive),1.25,0.11 (inactive),-0.22,-0.281,-0.446,-0.226
O=C1[C@H]2[C@H]3[C@H](O)[C@H](O)CC(=NOCc4ccccc4)[C@@H]3CC[C@H]2C(=O)N1c1cccc(Oc2ccccc2)c1,-0.556,0.101,-0.0579,0.554,0.359,1.48,0.988,-0.441 (inactive),0.529,0.141,1.35,0.663 (inactive),0.277 (inactive),-0.349 (inactive),1.6,0.589 (inactive),0.266,0.889,0.64,-0.0967
C#CCCCON=C1C[C@@H](O)[C@@H](O)[C@@H]2[C@@H]3C(=O)N([C@@H](C)c4ccccc4)C(=O)[C@@H]3CC[C@@H]12,-0.0065,-0.318,-0.17,-0.46,-0.351,-0.191,-0.934,0.0665 (inactive),-0.069,-0.267,-0.0587,0.837 (inactive),1.4 (inactive),1.26 (inactive),-0.148,0.761 (inactive),-0.161,-0.225,-0.746,-0.1
CC(=O)OC[C@H]1O[C@H](CC=NO[C@@H](C)c2cc(-c3c(C)cc(C)cc3C)no2)C=C[C@@H]1OC(C)=O,-0.357,-0.264,-0.1,0.149,0.0166,-0.291,-0.736,1.03 (inactive),-0.122,-0.0994,-0.0654,0.208 (inactive),-0.0489 (inactive),0.523 (inactive),-0.382,-0.542 (inactive),-0.212,0.342,0.106,-0.0662
CCN1C(=O)[C@H]2[C@H]3[C@H](O)[C@H](O)CC(=NO[C@@H](C)c4cc(-c5c(C)cc(C)cc5C)no4)[C@@H]3CC[C@H]2C1=O,-0.558,1.13,-0.0243,0.624,0.817,1.08,1.04,0.998 (inactive),0.544,-0.225,1.55,-0.393 (inactive),-1.15 (inactive),-0.875 (inactive),2,1.16 (inactive),-0.0283,0.529,0.994,0.123
CCOC(=O)[C@H](Cc1ccccc1)NC(=O)CCC1CC(OC(=O)NCCc2ccc(F)cc2)CC2(CCCC(COC(=O)NCCC(C)C)O2)O1 (stereo not given in full),-0.397,0.813,-0.0296,-0.409,1.28,0.539,1.02,-0.214 (inactive),0.296,-0.201,1.56,0.91 (inactive),0.902 (inactive),0.783 (inactive),2.32,0.087 (inactive),-0.145,1.24,1.07,-0.0424
CCOC(=O)[C@H](Cc1ccccc1)NC(=O)CCC1CC(OC(=O)NCc2cccc3ccccc23)CC2(CCCC(COC(=O)NCC3CCCCC3)O2)O1 (stereo not given in full),-0.421,0.979,-0.154,0.183,0.595,0.619,0.994,0.0184 (inactive),0.253,0.102,1.41,-0.617 (inactive),-0.174 (inactive),-0.445 (inactive),1.4,-0.448 (inactive),-0.117,0.926,1.14,-0.0381
CC(C)[C@@H](OCc1ccccc1)[C@H](C)C=NOC[C@@H](O)[C@H]1O[C@@H]2OC(C)(C)O[C@@H]2[C@H]1O,-0.365,0.116,-0.198,0.492,0.25,0.125,0.361,0.417 (inactive),0.307,-0.0645,0.763,0.87 (inactive),1.05 (inactive),0.821 (inactive),0.758,0.517 (inactive),-0.132,1.07,0.676,-0.0828
CO[C@H]1COC(=O)[C@H](C)COC(=O)[C@@H](OCc2ccccc2)C=C[C@@H]1C,-0.411,0.0756,-0.178,0.0844,-0.501,-0.319,-0.365,-0.224 (inactive),1.27,0.449,0.855,0.138 (inactive),-1.28 (inactive),-0.876 (inactive),-0.198,0.554 (inactive),-0.241,1,-0.732,-0.188
